# “And” between values parts separate entries of the source, which are not always exact repeats. Identical values can stand only once. Records with an inconclusive call do not appear. The source made the active and inactive calls. The call rests on the fitted dose curve; in most records, active means well fitted activation curve with a large enough effect; inconclusive means small, poorly fitted or top-dose-only effect; inactive means flat fitted curve, though single readings scatter.
# Assay: qHTS Assay for Identifying a Potential Treatment of Ataxia-Telangiectasia: SAR for Probe
# Details: F2112 A-T fibroblasts, NCS-induced pKAP1 AlphaLISA
# Excerpt: NIH Chemical Genomics Center [NCGC] NIH Molecular Libraries Probe Centers Network [MLPCN] MLPCN Grant: MH089030-01 Assay Submitter (PI): Wei Zheng and Yosef Shiloh Ataxia-telangiectasia (A-T) is a devastating and progressive disease for which, there is no cure. Although A-T is a multisystem disease, it is stereotyped characterized by its neurological symptoms such as truncal ataxia, due to cerebellar cortical degeneration of the Purkinje and granule cells. Other symptoms of A-T are telangiectasias (dilated blood vessels), primary immunodeficiency, marked sensitivity to ionizing radiation (IR), chromosomal instability and predisposition to cancer. The underlying genetic cause of A-T is null mutations in the ATM (A-T mutated) gene. ATM is a nuclear serine/threonine kinase that functions as a master regulator of the cellular responses to double strand breaks (DSBs) in the DNA. Upon activation by DSBs, ATM phosphorylates a plethora of downstream targets, including KAP-1 on Ser82452. […] To screen for small molecules that will compensate for the loss of ATM in cells derived from A-T patients, we monitored KAP-1 phosphorylation as a readout for ATM-like activity using an AlphaLISA assay. […]
# qHTS Assay Protocol: Step,Parameter,Value,Description 1. […] Readout, EnVision, EnVision plate reader. […] EnVision protocol for 1536-well AlphaScreen read (30ms excitation, 100ms read), about 10 min/plate.
structure (smiles),measurement,value
CC(=O)c1c(O)c(C)c(O)c(Cc2c(O)c3c(c(C(=O)/C=C/c4ccccc4)c2O)OC(C)(C)C=C3)c1O,Potency,29.2 µM (active) and 10 µM (active)

# — PubChem BioAssay AID504362 (National Center for Advancing Translational Sciences (NCATS), 2011)
